Source: PubChem
TDP1 cell noCPT: qHTS for Inhibitors of human tyrosyl-DNA phosphodiesterase 1 (TDP1): qHTS in cells in absence of CPT | DT40 Tdp1-/- hTDP1 cells, no CPT, ATP luminescence, 48 h | Potency, µM (series often up to 46.2 µM), inactives show at the top dose activity change, negative = growth inhibition, hits mostly inhibitors | actives 15% (n = 420,000) | AID 686978, 2013; also: nearly all actives have a fitted effect of over 55% in size
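Seeded 400 DT40-hTDP1 cells/well (vehicle DMSO, no 20 nM CPT); pinned compounds; ≥48 hr at 37 °C; CellTiter-Glo luminescence as viability measure.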
HT1080NT lethal: kills 2HG-producing HT-1080-NT fibrosarcoma cells | AID 686970 | actives 1.6% (n = 360,000) | HT-1080-NT fibrosarcoma viability, CellTiter-Glo ATP luminescence, 48 h | Potency, µM (top dose mostly 46.1 µM), without a hit: at the top dose activity, negative = less viability, hits mostly cytotoxic;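 also: NT is the 2HG producing partner of a matched IDH1 knockdown line; 0% = DMSO-treated cells and -100% = media-only wells without cells; nearly all actives have a fitted effect of over 55% in size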
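HT-1080-NT fibrosarcoma cells (2HG-overproducing), 750 cells/well in RPMI with 5% FBS, dosed after 2 h and incubated 48 h at 37C. CellTiter-Glo luminescence normalized to DMSO and no-cell wells; concentration-response curves fitted and classed.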
HT1080 IDH1KD tx: kills HT-1080 cells with IDH1 knockdown. Potency, µM (highest dose often 46.1 µM), for inactives: at the top dose activity, negative = toxicity, usual class: cytotoxic. HT-1080 IDH1 knockdown viability, ATP luminescence, 48 h. actives 2% (n = 360,000);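 also: 0% = DMSO wells and -100% = cell-free medium wells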
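Viability of IDH1-knockdown HT-1080 fibrosarcoma cells was assessed by CellTiter-Glo after 48 h at 37 °C with titrated compound; concentration-effect curves were classified by fit quality and response size.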
DT40 TDP1 CPT: DT40-hTDP1 cell growth loss with CPT. AID 686979. chicken DT40 Tdp1-/-;hTDP1 cells + 20 nM CPT, ATP luminescence, 48 h. actives 12% (n = 420,000). Potency, µM (series often up to 46.2 µM), for inactives: at the top dose activity change, negative = growth inhibition, most hits filed as inhibitors; also: nearly all actives have a fitted effect of over 55% in size
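Chicken DT40 Tdp1-/- cells complemented with human TDP1, 400 cells/well, exposed to compounds plus 20 nM camptothecin for at least 48 h at 37 C; viability read as ATP content by CellTiter-Glo luminescence.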
KB-3-1 tox: kills parental KB-3-1 adenocarcinoma cells; actives 1.4% (n = 400,000); Potency, µM (top dose mostly 46.1 µM), hits mostly cytotoxic; AID 1347075; KB-3-1 viability, CellTiter-Glo ATP luminescence, 72 h; also: nearly all actives have a fitted effect of over 60% in size
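Parental KB-3-1 viability, qHTS format: 72 h compound exposure, 37 °C; CellTiter-Glo; media-only wells and DMSO plates as controls; concentration-effect fits on corrected data.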
KB-V1 MDR tox: KB-V1 MDR subline cytotoxicity; actives 3.4% (n = 400,000); AID 1347076; Potency, µM (doses to about 46.1 µM), actives largely listed as cytotoxic; KB-V1 MDR cells viability, CellTiter-Glo, 72 h; also: nearly all actives have a fitted effect of over 60% in size
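Compound-treated KB-V1 multidrug-resistant cells, 72 h, 37 degrees C; viability by CellTiter-Glo. Fitted qHTS curves give the values.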
Active calls of the source: *. Sampled rows, rich in hits. Any-hit rate of the full collection: about 19%. Calls follow the shape of the dose curve; as a rule, active = well fitted curve in the direction sought with a large enough effect; inconclusive = small, poorly fitted or top-dose-only effect, or another doubt; inactive = no such curve, though single readings can be large; an effect the other way counts as inactive or inconclusive. Unless noted, % is scaled to controls: 0 for no effect and ±100 for the full control effect; potency is read from the fitted curve at half-maximal effect.

Results for COc1cc(C(=O)N(C)C2CCCCC2)cc(OC)c1OC ?
TDP1 cell noCPT: inconclusive; HT1080NT lethal: -8%; HT1080 IDH1KD tx: 0%; DT40 TDP1 CPT: inconclusive; KB-3-1 tox: inactive; KB-V1 MDR tox: inactive

How did CC(C)Nc1ncnc2c1ncn2[C@H]1CN(Cc2ccc(Cl)cc2)C[C@@H](CO)O1 do in these assays?
TDP1 cell noCPT: inconclusive; HT1080NT lethal: 8%; HT1080 IDH1KD tx: -7%; DT40 TDP1 CPT: inconclusive; KB-3-1 tox: inactive; KB-V1 MDR tox: inactive

How did COc1ccc(-c2[nH]c3ccccc3c2SCCNC(=O)c2ccccc2)cc1 do in these assays?
TDP1 cell noCPT: 9.2µM*; HT1080NT lethal: inconclusive; HT1080 IDH1KD tx: inconclusive; DT40 TDP1 CPT: 13µM*; KB-3-1 tox: 21µM*; KB-V1 MDR tox: inactive

Results for CCN1CCN(C2=C(Cl)C(=O)N(Cc3ccccc3)C2=O)CC1 ?
TDP1 cell noCPT: inconclusive; HT1080NT lethal: 4%; HT1080 IDH1KD tx: 0%; DT40 TDP1 CPT: 23µM*; KB-3-1 tox: inconclusive; KB-V1 MDR tox: inactive

How did Cc1ccc(C(=O)COC(=O)c2c(C)cc(=O)oc2C)cc1[N+](=O)[O-] do in these assays?
TDP1 cell noCPT: -1%; HT1080NT lethal: 8%; HT1080 IDH1KD tx: 17%; DT40 TDP1 CPT: 12%; KB-3-1 tox: inactive; KB-V1 MDR tox: inconclusive

What do the screens show for `CC(=O)c1cc(CN2CCN(CCC(C)C)C(CCO)C2)cs1` (configuration not stated)?
TDP1 cell noCPT: inconclusive; HT1080NT lethal: 2%; HT1080 IDH1KD tx: 5%; DT40 TDP1 CPT: 16µM*; KB-3-1 tox: inactive; KB-V1 MDR tox: inactive

What do the screens show for `COCCNC(=O)/C(C#N)=C/c1cc(Br)c(O)c(OC)c1`?
TDP1 cell noCPT: -2%; HT1080NT lethal: 2%; HT1080 IDH1KD tx: 3%; DT40 TDP1 CPT: 4%; KB-3-1 tox: inactive; KB-V1 MDR tox: inactive

Results for COc1ccc(C(N)c2csc(NC(=O)Nc3ccccc3C(C)(C)C)n2)cc1 (configuration not stated) ?
TDP1 cell noCPT: inconclusive; HT1080NT lethal: inconclusive; HT1080 IDH1KD tx: inconclusive; DT40 TDP1 CPT: inconclusive; KB-3-1 tox: inactive; KB-V1 MDR tox: inactive

How did S=C(NCc1cccs1)Nc1cccc(Cl)c1 do in these assays?
TDP1 cell noCPT: inconclusive; HT1080NT lethal: inconclusive; HT1080 IDH1KD tx: inconclusive; DT40 TDP1 CPT: -18%; KB-3-1 tox: inconclusive; KB-V1 MDR tox: inactive

How did Cc1ccc(N2CCN(CC(O)COc3cccc4ccccc34)CC2)cc1 (configuration not stated) do in these assays?
TDP1 cell noCPT: inconclusive; HT1080NT lethal: 2%; HT1080 IDH1KD tx: -6%; DT40 TDP1 CPT: inconclusive; KB-3-1 tox: inactive; KB-V1 MDR tox: inactive

Results for CC/C(=N\NC(=O)c1ccc(CN(C)S(=O)(=O)c2ccc(C)cc2)cc1)c1ccc(OC(F)F)cc1 ?
TDP1 cell noCPT: 21µM*; HT1080NT lethal: -9%; HT1080 IDH1KD tx: -5%; DT40 TDP1 CPT: inconclusive; KB-3-1 tox: inconclusive; KB-V1 MDR tox: 15µM*

What do the screens show for `Fc1ccc(-n2ncc3c(N4CCN(Cc5ccccc5)CC4)ncnc32)cc1`?
TDP1 cell noCPT: -21%; DT40 TDP1 CPT: -12%; KB-3-1 tox: inactive; KB-V1 MDR tox: inactive

How did O=C(CCn1c(=O)c2cccn2c2ccc(F)cc21)NCCc1ccc(Cl)cc1 do in these assays?
TDP1 cell noCPT: 15µM*; DT40 TDP1 CPT: inconclusive

How did Cc1ccc(S(=O)(=O)Cc2ccc(C(=O)N3CCCCCC3)o2)cc1 do in these assays?
TDP1 cell noCPT: -27%; HT1080NT lethal: 0%; HT1080 IDH1KD tx: 0%; DT40 TDP1 CPT: inconclusive; KB-3-1 tox: inactive; KB-V1 MDR tox: inactive
